Laboratory results as given in ChEMBL document CHEMBL4513216, “Probing the Open Global Health Chemical Diversity Library for Multistage-Active Starting Points for Next-Generation Antimalarials” (ACS Infect Dis, 2020).
Hit rate of the full screen: of about 69,000 compounds, about 8,600 (12%) showed an effect of 50% or more. This is one part of a sample in which strong results are shown more often than they occur.

What follows are compounds tested on Plasmodium berghei (assay: Screen against P. berghei liver stage (PbLuc), transformed with Luciferase, at 10uM). Conditions: tested at 10 uM.
Assay type: functional, HepG2

Compared with `CN(Cc1cccnc1)Cc1cn2c(n1)CN(C1CCOCC1)CC2`, `CN(C)c1ccc(CN2C[C@@H]3CC[C@H]2CN(C2CCOCC2)C3)cn1` is higher in INHIBITION: 4.57% for the first, 53.5% for the second.

First: CC1=CC[C@@H]2CN(C(=O)c3ccc(-c4cc[nH]n4)cc3)C[C@@H]2C1
Second: Cc1ccc(-c2c[nH]c([C@@H]3COCCN3Cc3ncc[nH]3)n2)cc1
The INHIBITION of the first is lower: -37.1% for the first, 46.6% for the second.

Compared with `COc1ccc(CNC(=O)NCCc2csc(C)n2)cn1`, `Cc1nc(CN2CCC3(CCN(Cc4cnn(C)c4)C3)C2=O)cs1` (stereo not given) is lower in INHIBITION: 36.1% for the first, 25.3% for the second.

Compared with `Cn1ccc(NCc2cc3cc(F)ccc3o2)n1`, `CN1CCOC[C@H]1c1nc(-c2cccc(F)c2)c[nH]1` is higher in INHIBITION: -18% for the first, 9.51% for the second.

Going from `CN1CCC(N2CCOC[C@H]2c2nc(-c3ccncc3)c[nH]2)CC1` to `CN1CCOC[C@H]1c1nc(-c2ccncc2)c[nH]1`, the INHIBITION rises from 35.8% to 52%.

Going from `CN1CCOC[C@H]1c1nc(C(C)(C)C)c[nH]1` to `CC(C)(C)c1c[nH]c([C@@H]2COCCN2C2CCC2)n1`, the INHIBITION falls from 50.2% to 23%.

First: Fc1cccc(-c2c[nH]c([C@@H]3COCCN3C3CCOCC3)n2)c1
Second: CC(C)(C)CN1CCOC[C@H]1c1nc(-c2cccc(F)c2)c[nH]1
The INHIBITION of the first is lower: -24.1% for the first, 64.8% for the second.

Going from `CN1CCC(N2CCOC[C@H]2c2nc(C(C)(C)C)c[nH]2)CC1` to `CN1CCOC[C@H]1c1nc(-c2ccccc2)c[nH]1`, the INHIBITION falls from 49.5% to -23.1%.

Compared with `c1cc(CN2CCOC[C@H]2c2nc(-c3ccncc3)c[nH]2)ccn1`, `c1cc(-c2c[nH]c([C@@H]3COCCN3Cc3ncc[nH]3)n2)ccn1` is higher in INHIBITION: -7.59% for the first, 54.7% for the second.

Going from `COCC(=O)N1CCC2(CC1)CN(S(C)(=O)=O)Cc1ccccc1O2` to `CC(C)n1c2ccccc2c2c1cc(C(=O)N(C)C)n2S(C)(=O)=O`, the INHIBITION rises from 14.94% to 49.4%.

Going from `c1ncn(CC2CN(Cc3ccc4c(c3)OCCO4)CCO2)n1` (stereo not given) to `O=C(CC1CN(Cc2ccccc2)CCO1)Nc1ccsc1` (stereo not given), the INHIBITION rises from 17.4% to 31.3%.

Going from `CC(C)[C@H]1CN(C(=O)CO)C[C@@H]1N(C)C` to `CC(C)NC(=O)CN(C)C(=O)c1c(Cl)c2ccccc2n1C`, the INHIBITION rises from 14% to 15.8%.

Compared with `CCS(=O)(=O)N1C[C@@H](O)[C@H](N(C)Cc2ccc(F)cc2)C1`, `CCC(C(=O)NCc1ccn(-c2ccc(F)cc2)n1)N1CCCC1=O` (stereo not given) is lower in INHIBITION: 11.94% for the first, 2.82% for the second.

Going from `CC1CCN(C(=O)c2ccn(COc3ccccc3)n2)CC1` to `OC(COc1ccc(F)cc1)CN1CCC(Cn2cccn2)CC1` (stereo not given), the INHIBITION rises from -15.5% to 22.9%.

First: CC(C)N1CCCn2nc(C(=O)NCc3ccccc3F)cc2C1
Second: CC(C)N1CCCn2nc(C(=O)NCCc3ccccn3)cc2C1
The INHIBITION of the first is higher: 62.6% for the first, 57.2% for the second.

First: O=C(NCc1ccccn1)c1cc2n(n1)CCNC2
Second: CC(C)N1CCCn2nc(C(=O)NCCc3c[nH]cn3)cc2C1
The INHIBITION of the first is lower: -54.5% for the first, 18.2% for the second.

First: CSc1ccccc1C(=O)NCc1cc2n(n1)CCCN(CC(C)C)C2
Second: CC(NC(=O)c1cc2n(n1)CCCN(C(C)C)C2)c1cn2ccsc2n1 (stereo not given)
The INHIBITION of the first is higher: 38.2% for the first, -59.5% for the second.

Compared with `CCN1CCO[C@@H]2CN(S(=O)(=O)c3cccs3)CC[C@@H]2C1`, `CCc1ccc2c(C3CN(CC4CCC4)C3)ncn2c1` is higher in INHIBITION: 15.6% for the first, 27.5% for the second.

Going from `CC(C)N1C(=O)CN(CCOCCO)CC1(C)C` to `CCCN1CCCN(C(=O)C(CC)N2CCCC2=O)CC1` (stereo not given), the INHIBITION falls from 23.1% to -3.99%.

Going from `Cc1cccc(Cn2c(=O)[nH]c3csnc3c2=O)c1` to `Cc1nc(C)c(C(=O)Nc2cccc(CN3CCC(CO)CC3)c2)o1`, the INHIBITION rises from 12.8% to 61.8%.

First: CC(C)C(O)CNC(=O)Nc1cnn(Cc2ccccc2)c1 (stereo not given)
Second: CC(C)n1c2ccccc2c2c1cc(C(=O)NCCO)n2C(=O)N(C)C
The INHIBITION of the first is lower: 4.82% for the first, 55.7% for the second.

First: CSc1ncc(CN2C[C@@H]3CC[C@H]2CN(C2CCOCC2)C3)cn1
Second: CCSc1ncc(CN2C[C@@H]3CC[C@H]2CN(C2CCOCC2)C3)cn1
The INHIBITION of the first is lower: 9.91% for the first, 48.5% for the second.

Compared with `O=S1(=O)c2cccnc2OC(Cc2ccccc2)CN1CC1CC1` (stereo not given), `Cc1cc(C)c(C(=O)Nc2cccc(CN3CCC(CO)CC3)c2)o1` is lower in INHIBITION: 24.5% for the first, -30% for the second.

First: OCC1(O)CCN(c2ccnc3c(C(F)(F)F)cccc23)CC1
Second: O=C1CC(N(C(=O)c2ccc(F)c(C(F)(F)F)c2)C2CC2)C(=O)N1 (stereo not given)
The INHIBITION of the first is higher: 17.5% for the first, 0.914% for the second.

First: Cc1nn(C)cc1C(=O)Nc1cccc(CN2CCC(CO)CC2)c1
Second: Cc1n[nH]c(-c2ccc(NC(=O)C(C)N3CCN(C)CC3)cc2)n1 (stereo not given)
The INHIBITION of the first is higher: 44.2% for the first, -27.4% for the second.

First: CCc1cccc(-n2nnc(C(=O)O)c2-c2ccncc2)c1
Second: CC(C)n1c2ccccc2c2c1cc(C(=O)O)n2C(=O)N(C)C
The INHIBITION of the first is lower: 45.8% for the first, 57.5% for the second.

Going from `CCC(C(=O)Nc1ccc(-c2nc(C)n[nH]2)cc1)N1CCCC1=O` (stereo not given) to `CCC(C(=O)Nc1ccc2c(C)n[nH]c2c1)N1CCCC1=O` (stereo not given), the INHIBITION falls from 59.1% to 53.6%.

Going from `Cc1n[nH]c(-c2ccc(NC(=O)C(C)(C)N3CCN(C)CC3)cc2)n1` to `CN(C)C(=O)n1c(C(=O)NC(C)(C)CO)cc2c1c1ccccc1n2C`, the INHIBITION rises from -25.6% to -24.9%.

Going from `CC(C)(C)c1noc(CCC(=O)NCC2CCS(=O)(=O)C2)n1` (stereo not given) to `C1CCC(CNC2CCCN(Cc3noc(C4CC4)n3)C2)CC1` (stereo not given), the INHIBITION rises from 26.4% to 31.6%.

First: Cc1cc(N(C)C)nc(C2COCCN2Cc2cscn2)n1 (stereo not given)
Second: CCCn1ccnc1-c1nccn1CCN(C)C
The INHIBITION of the first is higher: 45.9% for the first, 34.1% for the second.

Compared with `O=C(NC[C@H]1OC[C@@H](NC2CCNCC2)[C@@H]1O)C1CCCC1`, `CC(C)n1c2ccccc2c2c1cc(C(=O)NC1CC1)n2C(=O)N(C)C` is higher in INHIBITION: 24.5% for the first, 60.2% for the second.

Compared with `COCc1ncc(-c2nccn2CCn2cnnc2)cn1`, `CCCn1ccnc1-c1nccn1CCn1cnnc1` is higher in INHIBITION: -0.614% for the first, 50.5% for the second.

Going from `COCCNC(=O)c1cc2c(c3ccccc3n2C)n1C(=O)N(C)C` to `CCCNC(=O)c1cc2c(c3ccccc3n2C)n1C(=O)N(C)C`, the INHIBITION falls from 36.9% to 26.2%.

First: CC(C)NC(=O)c1cc2c(c3ccccc3n2C)n1C(=O)N(C)C
Second: CCCN(CC)C(=O)c1cc2c(c3ccccc3n2C)n1C(=O)N(C)C
The INHIBITION of the first is higher: 36.9% for the first, 11.9% for the second.

Going from `CC(C)n1c2ccccc2c2c1cc(C(=O)N(C)C)n2C` to `CC(C)n1c2ccccc2c2c1cc(C(=O)N(C)C)n2C(=O)N(C)C`, the INHIBITION falls from 82% to 47.5%.
